# Assay results reported in the supplement of paper PMC8728848.
# Only a selection was taken, and the strongest signals are over-represented in it overall.
# How the values were obtained:
# Assay in all cases: glycan array binding signal (z-score within array); higher = stronger binding
# Details in all cases: glycan notation: IUPAC condensed, linker removed
# [1] = molecular target: Fuc(a1-2)Gal(b1-3)GlcNAc(b1-2)Man(a1-3)[Fuc(a1-2)Gal(b1-3)GlcNAc(b1-2)Man(a1-6)]Man(b1-4)GlcNAc(b1-4)[Fuc(a1-6)]GlcNAc
# Method in brief: (§1)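 The binding signal is a Z-score computed within each array. Data were drawn from 3228 arrays in the Consortium for Functional Glycomics database, restricted to those with a known protein sequence. Scores were averaged over arrays of the same protein sequence at different concentrations or buffers, and over linkers, and negative values can be taken as non-binding.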
# [2] = molecular target: Fuc(a1-2)Gal(b1-4)GlcNAc(b1-3)Gal(b1-4)GlcNAc(b1-2)Man(a1-3)[Fuc(a1-2)Gal(b1-4)GlcNAc(b1-3)Gal(b1-4)GlcNAc(b1-2)Man(a1-6)]Man(b1-4)GlcNAc(b1-4)GlcNAc
# Method in brief: as §1
# [3] = molecular target: Fuc(a1-2)Gal(b1-4)GlcNAc(b1-3)GalNAc
# Method in brief: as §1
# [4] = molecular target: Fuc(a1-2)Gal(b1-4)[Fuc(a1-3)]GlcNAc(b1-2)[Fuc(a1-2)Gal(b1-4)[Fuc(a1-3)]GlcNAc(b1-4)]Man(a1-3)[Fuc(a1-2)Gal(b1-4)[Fuc(a1-3)]GlcNAc(b1-2)Man(a1-6)]Man(b1-4)GlcNAc(b1-4)GlcNAc
# Method in brief: as §1
# [5] = molecular target: Fuc(a1-2)Gal(b1-4)[Fuc(a1-3)]GlcNAc(b1-3)Gal(b1-4)[Fuc(a1-3)]GlcNAc(b1-3)Gal(b1-4)[Fuc(a1-3)]GlcNAc
# Method in brief: as §1
# [6] = molecular target: Fuc(a1-2)Gal6S(b1-4)Glc6S
# Method in brief: as §1
# [7] = molecular target: Fuc(a1-2)[Gal(a1-3)]Gal(b1-4)GlcNAc(b1-2)Man(a1-3)[Fuc(a1-2)[Gal(a1-3)]Gal(b1-4)GlcNAc(b1-2)Man(a1-6)]Man(b1-4)GlcNAc(b1-4)[Fuc(a1-6)]GlcNAc
# Method in brief: as §1
# [8] = molecular target: Gal(a1-3)Gal(b1-4)GlcNAc(b1-2)Man
# Method in brief: as §1
# [9] = molecular target: Gal(b1-3)GalNAc(a1-3)[Fuc(a1-2)]Gal(b1-4)GlcNAc
# Method in brief: as §1
# [10] = molecular target: Gal(b1-3)GalNAc(b1-3)Gal
# Method in brief: as §1
# [11] = molecular target: Gal(b1-3)GlcNAc
# Method in brief: as §1
# [12] = molecular target: Gal(b1-3)GlcNAc(b1-2)Man(a1-3)[GlcNAc(b1-4)][Gal(b1-3)GlcNAc(b1-2)Man(a1-6)]Man(b1-4)GlcNAc(b1-4)GlcNAc
# Method in brief: as §1
# [13] = molecular target: Gal(b1-3)[GlcNAc(b1-6)]GalNAc
# Method in brief: as §1
# [14] = molecular target: Gal(b1-4)GlcNAc(b1-2)Man(a1-3)[Gal(b1-4)GlcNAc(b1-2)Man(a1-6)][GlcNAc(b1-4)]Man(b1-4)GlcNAc(b1-4)[Fuc(a1-6)]GlcNAc
# Method in brief: as §1
# [15] = molecular target: Gal(b1-4)GlcNAc(b1-2)Man(a1-3)[Man(a1-6)]Man(b1-4)GlcNAc(b1-4)GlcNAc
# Method in brief: as §1
# [16] = molecular target: Gal(b1-4)GlcNAc(b1-3)Gal(b1-4)GlcNAc(b1-2)Man(a1-3)[Gal(b1-4)GlcNAc(b1-3)Gal(b1-4)GlcNAc(b1-2)Man(a1-6)]Man(b1-4)GlcNAc(b1-4)GlcNAc
# Method in brief: as §1
# [17] = molecular target: Gal(b1-6)Gal
# Method in brief: as §1
# [18] = molecular target: Gal3S(b1-3)[Fuc(a1-4)]GlcNAc
# Method in brief: as §1
# [19] = molecular target: Gal3S(b1-4)[Fuc(a1-3)]GlcNAc
# Method in brief: as §1
# [20] = molecular target: Gal6S(b1-3)GlcNAc
# Method in brief: as §1
# [21] = molecular target: GalNAc4S6S(b1-4)GlcNAc
# Method in brief: as §1
# [22] = molecular target: GlcA(b1-6)Gal
# Method in brief: as §1
# [23] = molecular target: GlcNAc(a1-4)Gal(b1-4)GlcNAc
# Method in brief: as §1
# [24] = molecular target: GlcNAc(b1-2)Man(a1-3)[GlcNAc(b1-4)][GlcNAc(b1-2)Man(a1-6)]Man(b1-4)GlcNAc(b1-4)GlcNAc
# Method in brief: as §1
# [25] = molecular target: GlcNAc(b1-2)[GlcNAc(b1-4)]Man(a1-3)[GlcNAc(b1-2)Man(a1-6)]Man(b1-4)GlcNAc(b1-4)GlcNAc
# Method in brief: as §1
# [26] = molecular target: GlcNAc(b1-2)[GlcNAc(b1-4)]Man(a1-3)[GlcNAc(b1-4)][GlcNAc(b1-2)[GlcNAc(b1-6)]Man(a1-6)]Man(b1-4)GlcNAc(b1-4)GlcNAc
# Method in brief: as §1
# [27] = molecular target: GlcNAc(b1-3)Fuc
# Method in brief: as §1
# [28] = molecular target: GlcNAc(b1-3)Gal(b1-3)GalNAc
# Method in brief: as §1
# [29] = molecular target: GlcNAc(b1-3)Gal(b1-4)GlcNAc(b1-3)Gal(b1-4)GlcNAc(b1-2)Man(a1-3)[GlcNAc(b1-3)Gal(b1-4)GlcNAc(b1-3)Gal(b1-4)GlcNAc(b1-2)Man(a1-6)]Man(b1-4)GlcNAc(b1-4)GlcNAc
# Method in brief: as §1
# [30] = molecular target: GlcNAc(b1-3)Gal(b1-4)GlcNAc(b1-3)Gal(b1-4)GlcNAc(b1-2)[GlcNAc(b1-3)Gal(b1-4)GlcNAc(b1-3)Gal(b1-4)GlcNAc(b1-6)]Man(a1-6)[GlcNAc(b1-3)Gal(b1-4)GlcNAc(b1-3)Gal(b1-4)GlcNAc(b1-2)Man(a1-3)]Man(b1-4)GlcNAc(b1-4)[Fuc(a1-6)]GlcNAc
# Method in brief: as §1
# [31] = molecular target: GlcNAc(b1-4)GlcNAc(b1-4)GlcNAc(b1-4)GlcNAc(b1-4)GlcNAc
# Method in brief: as §1
# [32] = molecular target: GlcNAc(b1-6)Gal(b1-4)GlcNAc
# Method in brief: as §1
# [33] = molecular target: Man(a1-2)Man(a1-3)[Man(a1-6)]Man(a1-6)[Man(a1-2)Man(a1-3)]Man(b1-4)GlcNAc(b1-4)GlcNAc
# Method in brief: as §1
# [34] = molecular target: Neu5Ac(a2-3)Gal(b1-3)GalNAc(b1-4)[Neu5Ac(a2-8)Neu5Ac(a2-3)]Gal(b1-4)Glc
# Method in brief: as §1
# [35] = molecular target: Neu5Ac(a2-3)Gal(b1-3)GlcNAc(b1-2)Man(a1-3)[Neu5Ac(a2-3)Gal(b1-3)GlcNAc(b1-2)Man(a1-6)]Man(b1-4)GlcNAc(b1-4)GlcNAc
# Method in brief: as §1
# [36] = molecular target: Neu5Ac(a2-3)Gal(b1-4)GlcNAc(b1-2)Man(a1-3)[Neu5Ac(a2-3)Gal(b1-4)GlcNAc(b1-2)Man(a1-6)]Man(b1-4)GlcNAc(b1-4)GlcNAc
# Method in brief: as §1
# [37] = molecular target: Neu5Ac(a2-3)Gal(b1-4)GlcNAc(b1-3)Gal(b1-4)[Fuc(a1-3)]GlcNAc
# Method in brief: as §1
# [38] = molecular target: Neu5Ac(a2-3)Gal(b1-4)[Fuc(a1-3)]GlcNAc
# Method in brief: as §1
# [39] = molecular target: Neu5Ac(a2-3)Gal(b1-4)[Fuc(a1-3)]GlcNAc(b1-3)Gal
# Method in brief: as §1
# [40] = molecular target: Neu5Ac(a2-6)Gal(b1-4)GlcNAc(b1-2)Man(a1-3)[Neu5Ac(a2-6)Gal(b1-4)GlcNAc(b1-2)Man(a1-6)]Man(b1-4)GlcNAc(b1-4)[Fuc(a1-6)]GlcNAc
# Method in brief: as §1
# [41] = molecular target: Neu5Ac(a2-6)Gal(b1-4)GlcNAc(b1-2)[Neu5Ac(a2-6)Gal(b1-4)GlcNAc(b1-4)]Man(a1-3)[GlcNAc(b1-4)][Neu5Ac(a2-6)Gal(b1-4)GlcNAc(b1-4)Man(a1-6)]Man(b1-4)GlcNAc(b1-4)GlcNAc
# Method in brief: as §1
# [42] = molecular target: Neu5Ac(a2-6)GlcNAc(b1-4)GlcNAc
# Method in brief: as §1
# [43] = molecular target: Neu5Ac(a2-8)Neu5Ac(a2-3)[GalNAc(b1-4)]Gal(b1-4)Glc
# Method in brief: as §1
# [44] = molecular target: Neu5Ac(a2-8)Neu5Gc(a2-3)Gal(b1-4)GlcNAc
# Method in brief: as §1
# [45] = molecular target: Neu5Ac9Ac(a2-6)Gal(b1-4)GlcNAc
# Method in brief: as §1
# [46] = molecular target: Neu5Gc(a2-3)Gal(b1-4)GlcNAc
# Method in brief: as §1
# [47] = molecular target: Neu5Gc(b2-6)Gal(b1-4)GlcNAc
# Method in brief: as §1
binder,measurement,setting,value
"SAOUHSC 02783 (Staphylococcus aureus), Q5HD69 (protein) MIHSKKLTLGICLVLLIILIVGYVIMTKTNGRNAQIKDTFNQTLKLYPTKNLDDFYDKEGFRDQEFKKGDKGTWIVNSEMVIEPKGKDMETRGMVLYINRNTRTTKGYYFISEMTDDSNGRPKDDEKRYPVKMEHNKIIPTKPLPNDKLKKEIENFKFFVQYGNFKDINDYKDGDISYNPNVPSYSAKYQLNNDDYNVQQLRKRYDIPTKQAPKLLLKGDGDLKGSSVGSRSLEFTFVENKEENIYFTDSVQYTPSEDTRYESN",glycan array binding signal (z-score),[1],2.61
same,glycan array binding signal (z-score),[2],-0.248
same,glycan array binding signal (z-score),[3],0.108
same,glycan array binding signal (z-score),[4],4.52
same,glycan array binding signal (z-score),[5],-0.71
same,glycan array binding signal (z-score),[6],0.515
same,glycan array binding signal (z-score),[7],-1.39
same,glycan array binding signal (z-score),[8],-0.596
same,glycan array binding signal (z-score),[9],-1.73
same,glycan array binding signal (z-score),[10],-0.932
same,glycan array binding signal (z-score),[11],0.236
same,glycan array binding signal (z-score),[12],3.09
same,glycan array binding signal (z-score),[13],-0.308
same,glycan array binding signal (z-score),[14],-0.077
same,glycan array binding signal (z-score),[15],5.18
same,glycan array binding signal (z-score),[16],2.58
same,glycan array binding signal (z-score),[17],0.805
same,glycan array binding signal (z-score),[18],-0.32
same,glycan array binding signal (z-score),[19],-0.324
same,glycan array binding signal (z-score),[20],-0.599
same,glycan array binding signal (z-score),[21],-0.245
same,glycan array binding signal (z-score),[22],2.83
same,glycan array binding signal (z-score),[23],-0.454
same,glycan array binding signal (z-score),[24],-0.821
same,glycan array binding signal (z-score),[25],1.11
same,glycan array binding signal (z-score),[26],-0.289
same,glycan array binding signal (z-score),[27],-0.235
same,glycan array binding signal (z-score),[28],-0.447
same,glycan array binding signal (z-score),[29],2.6
same,glycan array binding signal (z-score),[30],2.84
same,glycan array binding signal (z-score),[31],-0.476
same,glycan array binding signal (z-score),[32],0.133
same,glycan array binding signal (z-score),[33],0.494
same,glycan array binding signal (z-score),[34],-0.869
same,glycan array binding signal (z-score),[35],6.23
same,glycan array binding signal (z-score),[36],0.306
same,glycan array binding signal (z-score),[37],-0.998
same,glycan array binding signal (z-score),[38],-1.44
same,glycan array binding signal (z-score),[39],-0.162
same,glycan array binding signal (z-score),[40],2.81
same,glycan array binding signal (z-score),[41],0.093
same,glycan array binding signal (z-score),[42],1.36
same,glycan array binding signal (z-score),[43],-0.759
same,glycan array binding signal (z-score),[44],-1.02
same,glycan array binding signal (z-score),[45],1.65
same,glycan array binding signal (z-score),[46],3.09
same,glycan array binding signal (z-score),[47],-0.76
